Compound activity (PubChem BioAssay)
KB-3-1 tox = kills parental KB-3-1 adenocarcinoma cells | KB-3-1 viability, CellTiter-Glo ATP luminescence, 72 h | Potency, µM (highest dose often 46.1 µM), actives largely listed as cytotoxic | 400,000 compounds, 1.4% hits; further: nearly all actives have a fitted effect of over 60% in size
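Cytotoxicity measured as CellTiter-Glo luminescence after 72 h at 37 C. Compound titrations were pinned onto drug-naive KB-3-1 parental adenocarcinoma cells grown in DMEM with 10% FBS, and normalized data fitted to concentration-response curves.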
HT1080-NT tox = kills 2HG-producing HT-1080-NT fibrosarcoma cells. Potency, µM (top dose mostly 46.1 µM), for inactives: top-dose activity, negative = less viability, most hits filed as cytotoxic. AID 686970. 360,000 compounds, 1.6% hits. HT-1080-NT fibrosarcoma viability, CellTiter-Glo ATP luminescence, 48 h;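 further: NT is the 2HG producing partner of a matched IDH1 knockdown line; 0% = DMSO-treated cells and -100% = media-only wells without cells; nearly all actives have a fitted effect of over 55% in size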
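Fibrosarcoma NT cells, 750 per well in 5% FBS RPMI, were exposed to compound for 48 hours. Viability: CellTiter-Glo luminescence.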
KB-V1 cytotox = KB-V1 MDR subline cytotoxicity. Potency, µM (top dose mostly 46.1 µM), usual class: cytotoxic. 400,000 compounds, 3.4% hits. KB-V1 MDR cells viability, CellTiter-Glo, 72 h; further: nearly all actives have a fitted effect of over 60% in size
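Drug-selected KB-V1 cells, grown in DMEM lacking phenol red with 10% FBS, receive compound titrations; after three days at 37 degrees C, surviving cell ATP is quantified by CellTiter-Glo luminescence and responses normalized and curve-fitted.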
TDP1 cell noCPT = qHTS for Inhibitors of human tyrosyl-DNA phosphodiesterase 1 (TDP1): qHTS in cells in absence of CPT. AID 686978, 2013. DT40 Tdp1-/- hTDP1 cells, no CPT, ATP luminescence, 48 h. 420,000 compounds, 15% hits. Potency, µM (series often up to 46.2 µM), for the others: at the highest dose activity change, negative = growth inhibition, hits mostly inhibitors; further: nearly all actives have a fitted effect of over 55% in size
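Cells were dispensed at 400 per well, compounds added by pin tool, plates incubated ≥48 hr at 37 °C, then CellTiter-Glo added for 30 min at room temperature before luminescence reading. Line: DT40 Tdp1-/- complemented with hTDP1; camptothecin omitted.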
HT1080 IDH1KD tx = HT-1080 IDH1 knockdown cell toxicity (counter line); Potency, µM (doses to about 46.1 µM), for the others: at the highest dose activity, negative = toxicity, most hits filed as cytotoxic; 360,000 compounds, 2% hits; HT-1080 IDH1 knockdown viability, ATP luminescence, 48 h;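 further: 0% = DMSO wells and -100% = cell-free medium wells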
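HT-1080-IDH1KD cells (IDH1 knocked down), 750/well in RPMI with 5% FBS, treated with compound 48 h at 37 degrees C. Viability by CellTiter-Glo luminescence, normalised to DMSO and no-cell wells; concentration-response curves classed.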
DT40 TDP1 CPT = DT40-hTDP1 cell growth loss with CPT. 420,000 compounds, 12% hits. Potency, µM (titrated, usually from 46.2 µM), inactives show at the highest dose activity change, negative = growth inhibition, usual class: inhibitors. chicken DT40 Tdp1-/-;hTDP1 cells + 20 nM CPT, ATP luminescence, 48 h; further: nearly all actives have a fitted effect of over 55% in size
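Chicken DT40 Tdp1-/- cells stably complemented with human TDP1 were seeded at 400 cells/well in medium containing 20 nM camptothecin, exposed to pin-transferred compounds, and grown at 37 °C for at least 48 hr. Viability was read as ATP luminescence.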
* marks the source's active call; other numbers are inactive results. Sampled rows, rich in hits. Any-hit rate of the full collection: about 19%. The call rests on the fitted dose curve; in most records, active means well fitted curve in the direction sought with a large enough effect; inconclusive means small, poorly fitted or top-dose-only effect, or another doubt; inactive means no such curve, though single readings can be large; an effect the other way counts as inactive or inconclusive. Unless noted, on the % scale 0 is the no-effect control and ±100 the full control effect; potency means the concentration at half of the fitted maximal effect.

For O=C(COc1ccccc1Cl)Nc1nc2c(s1)CCCC2 the results were TDP1 cell noCPT 10.3µM* and DT40 TDP1 CPT 8.2µM*.
COc1cc(/C=C(/C#N)C(=O)Nc2cc(C(F)(F)F)ccc2Cl)ccc1OCC(=O)Nc1cccc(C(F)(F)F)c1 was read as KB-3-1 tox inactive, HT1080-NT tox -4.4%, KB-V1 cytotox inactive, TDP1 cell noCPT 23.1µM*, HT1080 IDH1KD tx -1.5% and DT40 TDP1 CPT 18.4µM*.
Cc1ccc(S(=O)(=O)N2CCOCC2)cc1C(=O)NCCCN1CCCC1=O was read as KB-3-1 tox inactive, HT1080-NT tox 6.7%, KB-V1 cytotox inconclusive, TDP1 cell noCPT -14.4%, HT1080 IDH1KD tx 11.8% and DT40 TDP1 CPT 0.5%.
Screening NC(=O)C1=C[C@H](c2ccc(Br)cc2)C[C@H](OCc2ccc(CO)cc2)O1 returned KB-3-1 tox inactive, HT1080-NT tox 6.1%, KB-V1 cytotox inactive, TDP1 cell noCPT 20.6µM*, HT1080 IDH1KD tx 7.0% and DT40 TDP1 CPT 13µM*.
CCN(c1ccccc1)S(=O)(=O)c1ccc(F)c(C(=O)O)c1 was read as KB-3-1 tox inactive, HT1080-NT tox 1.1%, KB-V1 cytotox inactive, TDP1 cell noCPT -11.2%, HT1080 IDH1KD tx 17.4% and DT40 TDP1 CPT -9.5%.
Screening O=C(CN1CCN(c2ccccn2)CC1)Nc1ccc2ccccc2c1 returned KB-3-1 tox inactive, HT1080-NT tox -17.5%, KB-V1 cytotox inconclusive, TDP1 cell noCPT -27.6%, HT1080 IDH1KD tx -15.0% and DT40 TDP1 CPT -20.7%.
CC(C)C1N=C2c3ccccc3N=C(SCC(=O)NCc3ccc(Cl)cc3)N2C1=O (stereo unspecified) was read as KB-3-1 tox inactive, KB-V1 cytotox inactive, TDP1 cell noCPT inconclusive and DT40 TDP1 CPT inconclusive.
For COc1ccc(CN(C)C(=O)/C=C/[C@H]2O[C@@H](n3cnc4c(N)ncnc43)[C@H](O)[C@@H]2O)cc1OC the results were KB-3-1 tox inactive, HT1080-NT tox -0.1%, KB-V1 cytotox inactive, TDP1 cell noCPT -5.8%, HT1080 IDH1KD tx 5.2% and DT40 TDP1 CPT -14.1%.
`O=C(CN1CCC(n2nnc3cc(F)ccc32)CC1)N1CCCc2ccccc21` gave KB-3-1 tox inactive, HT1080-NT tox -29.4%, KB-V1 cytotox inactive, TDP1 cell noCPT inconclusive, HT1080 IDH1KD tx inconclusive and DT40 TDP1 CPT inconclusive.
`COc1ccc(OC)c2sc(N(CCCN(C)C)C(=O)c3ccco3)nc12` gave KB-3-1 tox inactive, KB-V1 cytotox inactive, TDP1 cell noCPT inconclusive and DT40 TDP1 CPT inconclusive.
For Cc1nc2ccccn2c1C(=O)NNS(=O)(=O)c1ccc(C(C)(C)C)cc1 the results were KB-3-1 tox inactive, HT1080-NT tox -9.0%, KB-V1 cytotox inactive, TDP1 cell noCPT 6.51µM*, HT1080 IDH1KD tx -28.7% and DT40 TDP1 CPT 8.2µM*.
Screening Cc1ccc(S(=O)(=O)c2c(N)n(CCN3CCOCC3)c3nc4ccccc4nc23)cc1C returned KB-3-1 tox inactive, HT1080-NT tox -7.3%, KB-V1 cytotox inactive, TDP1 cell noCPT -4.0%, HT1080 IDH1KD tx -2.9% and DT40 TDP1 CPT -3.2%.
`CCc1ccccc1NC(=O)C1CCN(C(=O)c2ccc([N+](=O)[O-])cc2)CC1` gave KB-3-1 tox inactive, HT1080-NT tox -0.2%, KB-V1 cytotox inactive, TDP1 cell noCPT -23.8%, HT1080 IDH1KD tx 10.2% and DT40 TDP1 CPT -1.9%.
Screening CCCOc1ccccc1C(=O)Nc1nc2c(s1)CCCC2 returned TDP1 cell noCPT 18.4µM* and DT40 TDP1 CPT 20.6µM*.
